Shown are actives, neighbours in structure and some others; about 1.5% of the full set was active somewhere.
TrxR1 substrate – rat thioredoxin reductase 1 substrate activity; O89049; purified TrxR1 substrate turnover, NADPH consumption readout; Potency, µM (doses to about 114 µM), for inactives: top-dose activity change, negative = substrate turnover; hit rate 0.01% among 390,000; AID 588456; further: potency means the concentration at half of the fitted maximal effect; nearly all actives have a fitted effect of over 50% in size
Target sequence (O89049 whole entry, looked up): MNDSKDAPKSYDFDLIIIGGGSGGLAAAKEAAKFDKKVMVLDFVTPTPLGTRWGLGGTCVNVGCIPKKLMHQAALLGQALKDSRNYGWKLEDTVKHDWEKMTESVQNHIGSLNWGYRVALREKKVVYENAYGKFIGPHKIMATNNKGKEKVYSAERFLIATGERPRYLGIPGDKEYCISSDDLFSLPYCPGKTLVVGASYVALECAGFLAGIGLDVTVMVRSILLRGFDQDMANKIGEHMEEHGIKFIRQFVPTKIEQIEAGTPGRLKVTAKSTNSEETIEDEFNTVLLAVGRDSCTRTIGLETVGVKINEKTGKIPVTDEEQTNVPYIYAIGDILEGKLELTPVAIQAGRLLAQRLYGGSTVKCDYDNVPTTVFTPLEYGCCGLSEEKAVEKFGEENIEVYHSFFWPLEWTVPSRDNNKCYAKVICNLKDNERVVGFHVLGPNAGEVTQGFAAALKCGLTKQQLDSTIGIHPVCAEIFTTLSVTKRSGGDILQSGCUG
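Rat TrxR1, dispensed at 90 nM, was prereduced with 400 uM NADPH (final) for 5 min at ~22 deg C, then incubated with compound 15 min before 400 uM selenite. A first-read NADPH fluorescence drop versus no-compound background flagged substrates.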
rTrxR1 inhibitor – inhibitors of rat thioredoxin reductase 1; recombinant rTrxR1, NADPH fluorescence consumption, selenite substrate; O89049; hit rate 1% among 390,000; Potency, µM (series often up to 114 µM), inactives show top-dose activity change, negative = inhibition, actives largely listed as inhibitors; further: potency means the concentration at half of the fitted maximal effect; nearly all actives have a fitted effect of over 65% in size
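Rat TrxR1 (90 nM in the dispensed reagent) was pre-reduced with 400 uM NADPH for 5 min at room temperature, then incubated with compound for 15 min. After 400 uM selenite was added, NADPH fluorescence (Ex 340/Em 450 nm) was followed for 8 min.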
Eya2 phos inh – Eya2 (human) phosphatase inhibition | O00167 | recombinant Eya2, OMFP fluorescence dephosphorylation (OMFP is methylfluorescein phosphate) | Potency, µM (doses to about 76.9 µM), without a hit: top-dose activity, negative = inhibition, actives largely listed as inhibitors | hit rate 0.006% among 330,000 | AID 488837; further: potency means the concentration at half of the fitted maximal effect
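Eya2 protein (added as 0.2 uM solution) was preincubated with compound for 10 min at ambient temperature in 50 mM HEPES pH 7.5, 50 mM NaCl, 5 uM MgCl2, 0.05% BSA, 1 mM DTT. OMFP (added at 50 uM) then reacted 10 min; fluorescence read at 485/525 nm.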
FBPA coupling cs – coupling enzyme interference in Giardia aldolase counter-screen; hit rate 0.67% among 290,000; activity change, negative = inhibition, % at 58.2 µM, hits read low; AID 2472; coupling enzyme system counterscreen, AmpLite Red fluorescence; in the data active means activity change below about -30%
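Final compound at 57.5 uM, incubated 10 min at RT with coupling enzyme reagent (glyceraldehyde-3-phosphate), then 20 min with substrate and AmpLite Red detection. Fluorescence read at 525/598 nm; tests interference with the coupling assay, not aldolase inhibition.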
mIDH1 inhibitor – inhibitors of human mutant IDH1 R132H; O75874; IDH1-R132H enzyme, NADPH consumption, diaphorase/resazurin fluorescence; Potency, µM (highest dose often 76.6 µM), for the others: top-dose activity change, negative = inhibition, actives largely listed as inhibitors; hit rate 0.093% among 390,000; further: potency means the concentration at half of the fitted maximal effect; nearly all actives have a fitted effect of over 65% in size
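IDH1-R132H (0.5 ug/mL dispensed) in pH 7.5 Tris buffer was preincubated 30 min with compound, then given a substrate mix of 0.016 mM NADPH and 2 mM alpha-KG for 80 min at room temperature; remaining NADPH was read by diaphorase/resazurin fluorescence.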
The depositor's hits bear a star; u = inconclusive; x = no result shown; ! = not confirmed by another sample; [ ] = remark or other dose. Unless noted, the call rests on the fitted dose curve; in most records, active means well fitted curve in the direction sought with a large enough effect; inconclusive means small, poorly fitted or top-dose-only effect, or another doubt; inactive means no such curve, though single readings can be large; an effect the other way counts as inactive or inconclusive. On the % scale 0 is the no-effect control and ±100 the full control effect.

SMILES	TrxR1 substrate	rTrxR1 inhibitor	Eya2 phos inh	FBPA coupling cs	mIDH1 inhibitor
CCC1=C[C@@H]2CN(C1)Cc1c([nH]c3ccccc13)[C@@](C(=O)OC)(c1cc3c(cc1OC)N(C)[C@H]1[C@@](O)(C(=O)OC)[C@H](OC(C)=O)[C@]4(CC)C=CCN5CC[C@]31[C@@H]54)C2	4%	28µM*	x	-7	x
COc1cc2c(cc1NC(=O)CSc1nnc(Cc3cccs3)n1Cc1ccco1)oc1ccccc12	2%[57.1 µM]	14µM*	7%	1	11%
C=C1[C@@H](O)[C@H](Cc2ccccc2)N(Cc2ccccc2Br)S1(=O)=O	-3%	14µM*	x	x	-1%[38.3 µM]
CCOC(=O)COc1ccc2c(C#N)c3ccccn3c2c1	10%	28%	-9%	-60*	9%
CCS(=O)(=O)c1ncc(Cl)c(C(=O)Nc2ccc(S(=O)(=O)N3CCCC(C)C3)cc2)n1 (centres undefined)	-2%	2.5µM*	-3%	-3	-6%
O=c1[nH]nc(CNc2ccc(C(F)(F)F)cc2)c2ccccc12	-8%	1%	6%	1	6%
CCCC1C2CN(C(C)=O)CC=C2C(C#N)=C(N)C1(C#N)C#N (centres undefined)	23%[57.1 µM]	-6%[57.1 µM]	12%	-6	-8%
CC1=C2C(=COC(C)C2C)C(=O)C(C(=O)O)=C1O (centres undefined)	x	x	x	-36*	x
CCCCC1=CC2=CC(=O)C(C)(OC(=O)c3cccs3)C(=O)C2=CO1 (centres undefined)	1%	-15%	x	-2	-17%
CCCn1c(=O)c(C(=O)OCC)c(O)c2cc(Br)ccc21	-1%	9%	9%	-5	-8%
C=CCn1c(SCC)nc2ccccc2c1=O	-3%	8%	x	x	x
NN/C(=C\[N+](=O)[O-])Nc1ccc(Cl)cc1	0%	16µM*	-14%	-1	2%
O=[N+]([O-])c1ccc(Nc2nc(NCCN3CCOCC3)nc(Nc3ccc(Cl)cc3)n2)cc1	-4%	9%	x	x	x
CC(C)(C)c1cc(N2CCOCC2)n2ncc(-c3ccc(Cl)cc3)c2n1	174%	89µM*	-4%	-1	3%
CC(=O)Nc1ccc(S(=O)(=O)N2CCc3nc(-c4ccccc4)c4c(c3C2)CO[C@@H](C)C4)cc1	x	x	x	0	x
CCn1c(O)c(/C=N/N=C2CCCCC2)c2cc(C3=NNC(=O)CC3)ccc21	-1%	u	0%	-35*	4%
Cc1ccccc1-c1nc(CS(=O)CC(=O)NC(C)CCc2ccccc2)c(C)o1 (centres undefined)	9%	2.2µM*	-14%	x	15%
COc1cccc(CC(=O)N2CCc3nc(-c4ccc(OC)cc4C)c4c(c3C2)CO[C@@H](c2ccccc2)C4)c1	x	x	x	1	x
CCCOc1ccc(C2C(C(=O)c3ccc(C)o3)=C(O)C(=O)N2Cc2ccco2)cc1 (centres undefined)	-2%	u	-15%	x	u
N#C/C(=C/c1ccc(N2CCCCC2)cc1)c1cccc(F)c1	-6%	-17%	6%	1	7%
O=C(NNC(=S)NC(=O)c1ccc(Br)cc1)c1cccc([N+](=O)[O-])c1	-1%	u	1%	7	-6%
N#Cc1cc(Oc2cccc3cccnc23)c(-n2nnc3ccccc32)cc1C#N	-3%	71µM*	-6%	-21	7%
CCOC(=O)c1sc(=S)n(-c2ccc(OC)cc2)c1C	0%[57.1 µM]	3%[57.1 µM]	u	4	5%
Cc1ccc(-c2nc3ccccn3c2Nc2ccccc2)o1	34%[57.1 µM]	58%	-12%	0	-5%
CC(C)(C)C(=O)/C(C#N)=C/c1cccs1	-5%[57.1 µM]	-1%[57.1 µM]	-23%	2	7%
SMILES	TrxR1 substrate	rTrxR1 inhibitor	Eya2 phos inh	FBPA coupling cs	mIDH1 inhibitor
Clc1cccc[n+]1CCc1ccccc1	8%	45µM*	x	x	x
O=C(N/N=C/C=C/c1ccco1)c1cccnc1	-12%	5.6µM*	-16%	-18	8%
O=C1/C(=C/c2ccco2)SC(=S)N1C1CCS(=O)(=O)C1 (centres undefined)	-2%[57.1 µM]	-3%[57.1 µM]	-7%	-45*	-1%
O=[N+]([O-])c1cc2oc3c(c2c(C=NCc2ccncc2)c1O)CCCC3	-8%	-28%	3%	-32*	-8%
O=C(CCN1CCOCC1)c1ccc(Br)cc1	12%[57.1 µM]	0.45µM*	3%	0	1%
CN(C)c1ccc(C=c2c3cc([N+](=O)[O-])ccc3n3c2cc(-c2ccccc2)[n+]3C)cc1	-19%	40µM*	x	x	3%

Source: PubChem (National Center for Advancing Translational Sciences (NCATS))
